PubChem BioAssay (Tox21)
Values without a mark were called inactive. The source made the active and inactive calls. The call rests on the fitted dose curve; in most records, active means well fitted curve in the direction sought with a large enough effect in the repeat runs; inconclusive means weak or mixed curves; inactive means flat fitted curve, though single readings scatter.

Experiment: qHTS assay to test for compound auto fluorescence at 590 nm (red) in HepG2 cell free culture (AID 720684)
Conditions: cell-free medium autofluorescence, red 540/590 nm; series mostly up to 91.3 µM; fluorescence, % of Rose Bengal: at the top concentration
Source text: U.S. Tox21 Program National Center for Advancing Translational Sciences [NCATS] NIH Chemical Genomics Center [NCGC] U.S. Environmental Protection Agency [EPA] National Institutes of Environmental Health Sciences [NIEHS] National Toxicology Program [NTP] U.S. Food and Drug Administration [FDA] Tox21 Assay Overview: Compound auto fluorescence often interferes with screening of the compound library against various biological targets and signaling pathways. Some of these compounds may have fluorophoric properties. Such properties may interfere with the assay outputs resulting in false positives and/or negatives. To decrease such complications and ensure the compound activities are relevant in terms of biological response, the Tox21 10K compound library was screened for auto fluorescence. From the fluorophores used as reporter signals in our screening assays, the auto fluorescence equivalencies of compounds against three fluorophores have been evaluated: Triamterene, Fluorescein and Rose Bengal sodium for blue, green and red fluorescence, respectively. The fluorescence intensities were measured using Excitation/Emission wavelengths at 405/460nm, 485/535nm and 540/590nm for blue, green and red labels, respectively. This assay includes the red fluorescence data.
Tox21 Assay Protocol Summary: 5 uL of culture medium (MEM containing 10% FBS) per well was dispensed into black wall/clear bottom 1536-well plates using a Multidrop Combi Dispenser (ThermoFisher Scientific, Waltham, MA). After 23 nL compound or DMSO vehicle was transferred into assay plate by a pintool work station (Kalypsys, San Diego, CA), fluorescence intensities in the assay plates were measured by an Envision (PerkinElmer, Shelton, CT) plate reader using three labels for measuring blue, green and red fluorescence at […] 460, 535 and 590nm respectively.
On the % scale 0 is the no-effect control and ±100 the full control effect.

Compared with `Cc1ccc2cc(C)ccc2c1`, `CC#Cc1cc(C)nc(Nc2ccccc2)n1` is lower in “fluorescence, % of Rose Bengal” value: 0.59% for the first, -0.0223% for the second.

Compared with `CCC(=O)c1ccc(Cl)cc1`, `CCOC(=O)COc1ccc(Cl)cc1Cl` is higher in “fluorescence, % of Rose Bengal” value: -0.218% for the first, 0.351% for the second.

Going from `BrCC1CO1` (stereo not given) to `N=C(N)[Se]`, the “fluorescence, % of Rose Bengal” value rises from -0.0528% to 0.204%.

Going from `C=CC(=O)OCCN(C)C` to `COP(=O)(OC)O/C(C)=C/C(=O)N(C)C`, the “fluorescence, % of Rose Bengal” value falls from 0.0028% to -0.0425%.

First: CCCOc1nn(C(=O)NS(=O)(=O)c2ccccc2C(=O)OC)c(=O)n1C
Second: CNC(=O)Oc1ccccc1C(C)C
The “fluorescence, % of Rose Bengal” value of the first is lower: -0.0563% for the first, 0.0185% for the second.

First: CNC(=O)O/N=C(/CSC)C(C)(C)C
Second: O=C(CCl)NCO
The “fluorescence, % of Rose Bengal” value of the first is lower: -0.252% for the first, 0.0749% for the second.

First: Clc1nc(Cl)nc(Nc2ccccc2Cl)n1
Second: CCCCCCCCSC(=O)Oc1cc(Cl)nnc1-c1ccccc1
The “fluorescence, % of Rose Bengal” value of the first is lower: -0.04% for the first, 0.0046% for the second.

Compared with `O=C(Cl)C(Cl)(Cl)Cl`, `CC(Cl)(Cl)Cl` is lower in “fluorescence, % of Rose Bengal” value: -0.0222% for the first, -0.115% for the second.

First: NC1(c2ccccc2)CCCCC1
Second: CC(O)CCl (stereo not given)
The “fluorescence, % of Rose Bengal” value of the first is higher: 0.148% for the first, -0.0745% for the second.

Going from `CC1NCCOC1c1ccccc1` (stereo not given) to `NC(=O)CS(=O)C(c1ccccc1)c1ccccc1` (stereo not given), the “fluorescence, % of Rose Bengal” value falls from 0.512% [at 46 µM] to 0.477% [at 46 µM].

Going from `CCC1(CC)C(=O)C=CNC1=O` to `CC1=C2[C@H]3OC(=O)[C@@H](C)[C@@H]3CC[C@@]2(C)C=CC1=O`, the “fluorescence, % of Rose Bengal” value rises from -0.0263% [at 46 µM] to 0.0204% [at 46 µM].

Going from `CC[C@@H](CO)NC(=O)[C@@H]1C=C2c3cccc4c3c(cn4C)C[C@H]2N(C)C1` to `CCOC(=O)c1ncn2c1CN(C)C(=O)c1c(I)cccc1-2`, the “fluorescence, % of Rose Bengal” value rises from 0.009% [at 46 µM] to 0.137% [at 46 µM].

Going from `CCCN1CCC[C@@H]2Cc3nc(N)ncc3C[C@H]21` to `Cn1c(CCCC(=O)O)nc2cc(N(CCCl)CCCl)ccc21`, the “fluorescence, % of Rose Bengal” value rises from -0.208% [at 46 µM] to 0.0054% [at 46 µM].

Compared with `CCN(CC)CCOC(=O)C(O)(c1ccccc1)c1ccccc1`, `N[C@@H](Cc1ccc(Oc2cc(I)c(O)c(I)c2)c(I)c1)C(=O)O` is lower in “fluorescence, % of Rose Bengal” value: 0.0794% [at 46 µM] for the first, 0.0218% [at 46 µM] for the second.

With `CC(C)(C)NC[C@H](O)c1ccc(O)cc1Cl` the “fluorescence, % of Rose Bengal” value was 0.0086% [at 46 µM].

Compared with `CN(C)C(=O)Oc1cc(OC(=O)N(C)C)cc(C(O)CNC(C)(C)C)c1` (stereo not given), `COc1ccc(CN2CCNCC2)c(OC)c1OC` is higher in fluorescence, % of Rose Bengal: -0.0966% [at 18.6 µM] for the first, 0.0451% [at 18.6 µM] for the second.

In the case of `CCC1(c2cccc(O)c2)CCCCN(C)C1` (stereo not given), the fluorescence, % of Rose Bengal is reported as 0.0113% [at 18.6 µM].

For `ClC1=C(Cl)C2(Cl)C(CBr)CC1(Cl)C2(Cl)Cl` (stereo not given), the outcome was “inactive”.
In the case of `C[C@H]1CCCC(=O)CCC/C=C/c2cc(O)cc(O)c2C(=O)O1`, the outcome is reported as “inactive”.

First: O=C(Cl)/C=C/C(=O)Cl
Second: O=C(Cl)c1ccccc1
The “fluorescence, % of Rose Bengal” value of the first is lower: -0.489% [at 95.7 µM] for the first, 0.0009% [at 95.7 µM] for the second.

Going from `COc1cc(CCN)cc(OC)c1OC` to `CCCCOC(C)=O`, the “fluorescence, % of Rose Bengal” value rises from -0.001% [at 95.7 µM] to 0.0037% [at 95.7 µM].

For `C=C(Cl)CSC(=S)N(CC)CC`, the “fluorescence, % of Rose Bengal” value was -0.418% [at 95.7 µM].

Compound `Brc1c(Br)c(Br)c(Br)c(Br)c1Br` has a fluorescence, % of Rose Bengal of 0.0791% [at 3.72 µM].
